Data published in the OligoGym collection.
Also: reference of the scale not given here.

These sequences were tested against PRSS27 (assay: pooled miR-30 sensor sort-seq; sequence = guide strand). Conditions: shRNA.
TTGGTAGCCAAACTCGGTGTCT gave a sensor-assay potency score (higher = more potent) of -0.152. In the case of TTACAAATGAGTCTGGTGGGGC, the sensor-assay potency score (higher = more potent) was -0.115. In the case of TGACACGGATGTAGACACCTGG, the sensor-assay potency score (higher = more potent) was -0.413. In the case of TGCAGTTTGGGGATGATCCGAT, the sensor-assay potency score (higher = more potent) was 0.0447. TCATTCTTGATGGTTTTGGGTT was tested, and the sensor-assay potency score (higher = more potent) was -0.872. Sequence TTTGCTGTAGAGCAGGTTGCAC has a sensor-assay potency score (higher = more potent) of -0.973. TTGCTGTAGAGCAGGTTGCACT gave a sensor-assay potency score (higher = more potent) of -1.36. In the case of ATACATAGCGTGTGGTCCCGGC, the sensor-assay potency score (higher = more potent) was -0.586. TAGAGCAGGTTGCACTTGGGTG showed a sensor-assay potency score (higher = more potent) of -0.65. AAACTCGGTGTCTTTGCTGTAG gave a sensor-assay potency score (higher = more potent) of -0.247.

The sequences below were run against PRSS35 in the same assay as above. Conditions: shRNA.
Work on TACACCTGTCTCTTTCTCCTAA yielded a sensor-assay potency score (higher = more potent) of -0.12. Work on TAATACACAACCAGCATCCTAT yielded a sensor-assay potency score (higher = more potent) of -0.461. TAGAACAAACTATTTCTCCCAT gave a sensor-assay potency score (higher = more potent) of 0.0739. TTGGATTCGTCGGACACACTGC was tested, and the sensor-assay potency score (higher = more potent) was -0.732. Sequence TTCCTCATCTTCAACAACCCTA has a sensor-assay potency score (higher = more potent) of 0.185. TTTCTTTTTGTGAGCACGCTTC showed a sensor-assay potency score (higher = more potent) of -0.433. Sequence TTGTCCAAGATGCTGAACCTGC has a sensor-assay potency score (higher = more potent) of -0.668. TAACTTTCTGTCTCTATTCTGA gave a sensor-assay potency score (higher = more potent) of -0.225. In the case of AAATCTTGAACTTTCACCCTGG, the sensor-assay potency score (higher = more potent) was 0.84. Sequence TTACCATCATCTTAGCATCTGC has a sensor-assay potency score (higher = more potent) of -0.234. With TTGAGTCGGCTCAAGAACCAAA the sensor-assay potency score (higher = more potent) was -0.83. In the case of TCACATTTAATACACAACCAGC, the sensor-assay potency score (higher = more potent) was -0.906.

These sequences were tested against PRSS57 in the same assay as above. Conditions: shRNA.
TACACGTCGGGGGTCTTGGGGT was tested, and the sensor-assay potency score (higher = more potent) was -1.06. In the case of AGCATCGATGCCAAACACCTGC, the sensor-assay potency score (higher = more potent) was -0.826. In the case of ATCGATGCCAAACACCTGCTGG, the sensor-assay potency score (higher = more potent) was -0.864. In the case of TTCACGGGCAGCATCAGGGCGG, the sensor-assay potency score (higher = more potent) was -0.51. Work on ACACCTGCGTGTACACGTCGGG yielded a sensor-assay potency score (higher = more potent) of -0.753. TGGTAGTCGGGGTGTGTGGTGA was tested, and the sensor-assay potency score (higher = more potent) was -0.823. With TCGATGCCAAACACCTGCTGGG the sensor-assay potency score (higher = more potent) was -0.917. TGTGGTGAGAGCATCGATGCCA was tested, and the sensor-assay potency score (higher = more potent) was 0.623. Sequence ACAAAGGCGGACACCTGCGTGT has a sensor-assay potency score (higher = more potent) of -0.414. TCTCTGTGGCTGAAGCAGTGGG gave a sensor-assay potency score (higher = more potent) of -1.07. For AAGTCAGACACGAAGCCCCAGC, the sensor-assay potency score (higher = more potent) was -0.91. TCGGACCTTGGCCTCCATCAGT was tested, and the sensor-assay potency score (higher = more potent) was -1.55.

Each sequence was assayed against PRUNE in the same assay as above. Conditions: shRNA.
TTTCTTTCGAGAGACCTGGGTG showed a sensor-assay potency score (higher = more potent) of -0.0186. Work on TGTCTATAGATAGTCTTCTGGT yielded a sensor-assay potency score (higher = more potent) of -0.567. TATAGATAGTCTTCTGGTCTTT showed a sensor-assay potency score (higher = more potent) of -0.453. TATTCGTGCTACATGAGGCTGA gave a sensor-assay potency score (higher = more potent) of 0.818. Work on TTGTCTATAGATAGTCTTCTGG yielded a sensor-assay potency score (higher = more potent) of -0.685. In the case of TTACCTTCCACATAGCTACAGA, the sensor-assay potency score (higher = more potent) was -0.331.
